Inconclusive results are not listed. Calls of active or inactive are those of the source. How the source made its calls, unless noted: active means hit-call score of the fitted dose curve at least 0.9, where 1 is the maximum; inactive means score below 0.9.
Experiments:
[1] = ATG_PXRE_CIS: Attagene CIS-FACTORIAL HepG2 Assay for human Pregnane X Receptor Element (PXRE) (AID 2282957); details: HepG2 Attagene CIS-FACTORIAL PXRE reporter, mRNA; actives raise or lower the signal
Summary of the method: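 After a 24 h chemical incubation, total RNA from transfected HepG2 cells was reverse-transcribed and reporter cDNA amplified, FAM-labeled, HpaI-digested and sized by capillary electrophoresis. DMSO served as baseline for bidirectional curve fitting.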

[2] = ATG_PPRE_CIS: Attagene CIS-FACTORIAL HepG2 Assay for human Peroxisome Proliferator-activated Response Element (PPRE) (AID 2282958); details: HepG2 PPRE cis-element reporter, Attagene transcription factor profiling; actives raise or lower the signal
Summary of the method: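 Cells are first transfected transiently with the multiplexed reporter library, then dosed for 24 h. Total RNA is reverse-transcribed, amplified, fluorescently end-labeled and HpaI-cut before capillary electrophoresis; activity is fitted bidirectionally against DMSO controls.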

[3] = ATG_RORE_CIS: Attagene CIS-FACTORIAL HepG2 Assay for human RAR-related Orphan Receptor Element (RORE) (AID 2282959); details: HepG2 Attagene cis-factorial RORE reporter, mRNA; actives raise or lower the signal
Summary of the method: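 Cells were HepG2 carrying transfected cis-regulated reporter constructs, dosed for 24 hours. Total RNA was reverse-transcribed and reporter cDNA amplified, fluorescently labeled and sized by capillary electrophoresis. Activity was fitted bidirectionally relative to DMSO.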

[4] = ATG_Sox_CIS: Attagene CIS-FACTORIAL HepG2 Assay for human SRY-box transcription factor (SOX) (AID 2282960); details: HepG2 Attagene cis-factorial SOX reporter, mRNA; actives raise or lower the signal
Summary of the method: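 Transient MRTU transfection of HepG2; 24 h compound incubation; TriZol RNA, oligo(dT) RT, PCR, 6-FAM primer extension, HpaI cut, CE. Bidirectional fit, DMSO = baseline.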

[5] = target: Transcription factor Sp1 (Homo sapiens) (UniProt P08047); experiment: ATG_Sp1_CIS: Attagene CIS-FACTORIAL HepG2 Assay for human Specificity Protein 1 (Sp1) (AID 2282961); details: HepG2 Sp1 cis-reporter transcription, actives raise or lower the signal
Summary of the method: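 Endogenous Sp1 activity was gauged in human liver HepG2 cells bearing transfected reporter units under a cis-regulating promoter. After 24 h dosing, reporter mRNA was quantified by RT-PCR with capillary electrophoresis, and activity fitted bidirectionally versus DMSO.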

[6] = ATG_SREBP_CIS: Attagene CIS-FACTORIAL HepG2 Assay for human Sterol Regulatory Element Binding (SREBP) (AID 2282962); details: HepG2 Attagene cis-factorial SREBP reporter, mRNA; actives raise or lower the signal
Summary of the method: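 Endogenous factor activity is measured in HepG2 through multiplexed reporter units under cis-element control. Following a 24 h incubation, reporter transcripts are reverse-transcribed, PCR-amplified and sized by capillary electrophoresis; activity is fitted in both directions relative to DMSO.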

[7] = target: Signal transducer and activator of transcription 3 (Homo sapiens) (UniProt P40763); experiment: ATG_STAT3_CIS: Attagene CIS-FACTORIAL HepG2 Assay for human Signal Transducer and Activator of Transcription 3 (STAT3) (AID 2282963); details: HepG2, Attagene cis-factorial STAT3 reporter transcription; actives raise or lower the signal
Summary of the method: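 Fluorescence intensity of 6-FAM-labelled reporter fragments, separated by capillary electrophoresis after RT-PCR, gave the signal. Cells were HepG2 transfected with cis-element reporter units and treated 24 h; fitting was bidirectional relative to DMSO.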

[8] = ATG_TA_CIS: Attagene CIS-FACTORIAL HepG2 Assay for human TA Basal Promoter (AID 2282964); details: HepG2 Attagene CIS-factorial TA basal promoter reporter; actives raise or lower the signal
Summary of the method: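 Read-out: fluorescent reporter-transcript fragments resolved by capillary electrophoresis after RT-PCR and HpaI digestion. Source: HepG2 cells carrying transiently transfected multi-reporter cis constructs, treated 24 h. Endpoint fitted bidirectionally relative to DMSO.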

[9] = ATG_TCF_b_cat_CIS: Attagene CIS-FACTORIAL HepG2 Assay for human T-Cell-Factor with beta-catenin (TCF/b-cat) (AID 2282965); details: HepG2 TCF/beta-catenin cis-reporter transcription, actives raise or lower the signal
Summary of the method: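 Cells of the HepG2 line carry transiently transfected reporter units whose promoters respond to endogenous factors. Twenty-four hours post-dosing, reporter mRNA induction is measured by fluorescent RT-PCR and capillary electrophoresis, with DMSO as baseline.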

[10] = ATG_TAL_CIS: Attagene CIS-FACTORIAL HepG2 Assay for human TAL Basal Promoter (AID 2282966); details: HepG2 Attagene cis-factorial TAL promoter reporter; actives raise or lower the signal;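 further: background control endpoint measuring basal TAL promoter reporter mRNA not a specific factor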
Summary of the method: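 Basal-promoter background-control endpoint from a multiplexed HepG2 reporter panel. Cells were exposed 24 h, then reporter mRNA was read by RT-PCR/CE fluorescence and fitted in both directions relative to DMSO.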

[11] = ATG_TGFb_CIS: Attagene CIS-FACTORIAL HepG2 Assay for human Transforming Growth Factor (TGF) (AID 2282967); details: HepG2 Attagene CIS TGFb reporter, mRNA transcription; actives raise or lower the signal
Summary of the method: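 Transient MRTU transfection of HepG2 (FuGene 6). Dose 24 h. TriZol RNA, oligo(dT) RT, PCR, 6-FAM primer extension, HpaI cut, CE. Bidirectional fit, DMSO = baseline.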

[12] = target: Estrogen receptor (Homo sapiens) (UniProt P03372); experiment: ATG_ERa_TRANS: Attagene TRANS-FACTORIAL HepG2 Assay for human Estrogen Receptor alpha (ERa) (AID 2282970; active means hit-call score of the fitted dose curve at least 0.9, where 1 is the maximum); details: HepG2 Attagene TRANS ERa GAL4 reporter, mRNA
Summary of the method: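 Gal4-fusion ERa transactivation, measured as reporter transcript level in transiently transfected HepG2 cells. Exposure 24 h; RT-PCR plus capillary electrophoresis with fluorescence detection.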

[13] = target: X-box-binding protein 1 (Homo sapiens) (UniProt P17861); experiment: ATG_Xbp1_CIS: Attagene CIS-FACTORIAL HepG2 Assay for human X-box Binding Protein 1 (XBP1) (AID 2282972); details: HepG2 XBP1 cis-element reporter, Attagene multiplex; actives raise or lower the signal
Summary of the method: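 Multiplexed cis-reporter readout in transfected HepG2 liver cells. Exposure lasted 24 hours. Activity in either direction was fitted against DMSO as negative control and baseline.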

[14] = ATG_M_19_TRANS: Attagene TRANS-FACTORIAL HepG2 Assay for M19 Transcription Factor (Internal Marker) (AID 2282974; active means hit-call score of the fitted dose curve at least 0.9, where 1 is the maximum); details: HepG2 Attagene TRANS-FACTORIAL M19 internal marker reporter
Summary of the method: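 Cells: human HepG2, transiently transfected with multiplexed reporter transcription units. Exposure: 24 h. Detection: RT-PCR of reporter mRNA with capillary electrophoresis. Analysis: gain-of-signal vs DMSO.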

[15] = ATG_PBREM_CIS: Attagene CIS-FACTORIAL HepG2 Assay for human Phenobarbital-responsive Enhancer Module (PBREM) (AID 2282955); details: HepG2 PBREM cis-reporter, Attagene multiplexed transcription; actives raise or lower the signal
Summary of the method: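 Fluorescence of labelled reporter cDNA fragments, resolved by capillary electrophoresis, gives mRNA induction in transfected HepG2 cells treated for 24 h; DMSO serves as negative control and baseline.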

[16] = ATG_VDRE_CIS: Attagene CIS-FACTORIAL HepG2 Assay for human Vitamin D Receptor Element (VDRE) (AID 2282968); details: HepG2 VDRE cis-reporter transcription, actives raise or lower the signal
Summary of the method: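 Compounds were applied for 24 h to HepG2 cells transfected with promoter-regulated reporter units. Total RNA was reverse-transcribed, and reporter amplicons were fluorescently labelled and sized by capillary electrophoresis.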

[17] = target: Nuclear receptor subfamily 1 group I member 3 (Homo sapiens) (UniProt Q14994); experiment: ATG_CAR_TRANS: Attagene TRANS-FACTORIAL HepG2 Assay for human Constitutive Androstane Receptor (CAR) (AID 2282969; active means hit-call score of the fitted dose curve at least 0.9, where 1 is the maximum;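 further: activators raise reporter mRNA above DMSO so AC50 marks induction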); details: HepG2 Attagene TRANS-FACTORIAL CAR reporter
Summary of the method: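 Transiently transfected HepG2, multiplex TRANS reporters (CAR-Gal4 chimera driving GAL4-UAS reporter). 24 h dosing. Readout: reporter transcript by RT-PCR + capillary electrophoresis, fluorescence intensity; positive direction vs DMSO.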

[18] = target: Steroid hormone receptor ERR1 (Homo sapiens) (UniProt P11474); experiment: ATG_ERRa_TRANS: Attagene TRANS-FACTORIAL HepG2 Assay for human Estrogen-Related Receptor alpha (ERRa) (AID 2282971; active means hit-call score of the fitted dose curve at least 0.9, where 1 is the maximum); details: HepG2 Attagene TRANS reporter, ERRa transactivation
Summary of the method: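 HepG2 cells transiently transfected with GAL4-UAS reporter units and chimeric NR-Gal4 constructs; after 24 hour compound incubation, reporter mRNA quantified by RT-PCR, fluorescent labelling and capillary electrophoresis, gain of signal versus DMSO.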

[19] = target: Paired box protein Pax-6 (Homo sapiens) (UniProt P26367); experiment: ATG_Pax6_CIS: Attagene CIS-FACTORIAL HepG2 Assay for human Paired Box 6 (PAX6) (AID 2282956); details: HepG2 CIS-FACTORIAL PAX6 reporter transcription, RNA readout; actives raise or lower the signal
Summary of the method: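 Fluorescent RT-PCR products separated by capillary electrophoresis report PAX6-linked promoter mRNA in HepG2 cells 24 h post-dose. Curves fitted bidirectionally, DMSO as negative control.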

Measured: AC50

Sequence of X-box-binding protein 1 (Homo sapiens) (P17861 whole entry, looked up): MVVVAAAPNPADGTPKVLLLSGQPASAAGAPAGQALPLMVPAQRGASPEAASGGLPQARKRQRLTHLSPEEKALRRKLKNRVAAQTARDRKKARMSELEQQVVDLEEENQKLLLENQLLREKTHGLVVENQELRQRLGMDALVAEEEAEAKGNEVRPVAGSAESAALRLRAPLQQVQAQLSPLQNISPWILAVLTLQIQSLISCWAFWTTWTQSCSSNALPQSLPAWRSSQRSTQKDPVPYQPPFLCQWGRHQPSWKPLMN
Sequence of Steroid hormone receptor ERR1 (Homo sapiens) (P11474 whole entry, looked up, the tested form may be a part): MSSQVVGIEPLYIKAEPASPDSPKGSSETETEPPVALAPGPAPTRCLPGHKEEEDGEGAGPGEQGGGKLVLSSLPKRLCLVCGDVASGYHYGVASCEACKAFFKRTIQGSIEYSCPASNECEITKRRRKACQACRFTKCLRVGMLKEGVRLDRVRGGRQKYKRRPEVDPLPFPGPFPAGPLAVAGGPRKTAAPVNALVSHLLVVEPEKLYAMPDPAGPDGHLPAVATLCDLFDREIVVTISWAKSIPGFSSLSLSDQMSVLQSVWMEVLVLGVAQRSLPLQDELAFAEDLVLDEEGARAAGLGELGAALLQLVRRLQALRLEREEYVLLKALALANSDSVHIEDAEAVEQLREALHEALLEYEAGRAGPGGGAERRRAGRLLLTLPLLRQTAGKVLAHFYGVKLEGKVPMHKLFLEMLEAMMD
Sequence of Nuclear receptor subfamily 1 group I member 3 (Homo sapiens) (Q14994 whole entry, looked up, the tested form may be a part): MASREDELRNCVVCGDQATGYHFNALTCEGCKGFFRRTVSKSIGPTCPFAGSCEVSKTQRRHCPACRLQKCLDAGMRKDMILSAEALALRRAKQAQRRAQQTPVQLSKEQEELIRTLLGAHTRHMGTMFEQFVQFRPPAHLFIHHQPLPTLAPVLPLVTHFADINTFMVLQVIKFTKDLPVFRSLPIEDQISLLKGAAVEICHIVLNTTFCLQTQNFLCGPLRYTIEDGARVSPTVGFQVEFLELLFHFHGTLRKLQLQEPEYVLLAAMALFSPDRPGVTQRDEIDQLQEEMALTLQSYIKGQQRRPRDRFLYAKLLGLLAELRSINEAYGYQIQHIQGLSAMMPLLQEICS
Sequence of Estrogen receptor (Homo sapiens) (P03372 whole entry, looked up, the tested form may be a part): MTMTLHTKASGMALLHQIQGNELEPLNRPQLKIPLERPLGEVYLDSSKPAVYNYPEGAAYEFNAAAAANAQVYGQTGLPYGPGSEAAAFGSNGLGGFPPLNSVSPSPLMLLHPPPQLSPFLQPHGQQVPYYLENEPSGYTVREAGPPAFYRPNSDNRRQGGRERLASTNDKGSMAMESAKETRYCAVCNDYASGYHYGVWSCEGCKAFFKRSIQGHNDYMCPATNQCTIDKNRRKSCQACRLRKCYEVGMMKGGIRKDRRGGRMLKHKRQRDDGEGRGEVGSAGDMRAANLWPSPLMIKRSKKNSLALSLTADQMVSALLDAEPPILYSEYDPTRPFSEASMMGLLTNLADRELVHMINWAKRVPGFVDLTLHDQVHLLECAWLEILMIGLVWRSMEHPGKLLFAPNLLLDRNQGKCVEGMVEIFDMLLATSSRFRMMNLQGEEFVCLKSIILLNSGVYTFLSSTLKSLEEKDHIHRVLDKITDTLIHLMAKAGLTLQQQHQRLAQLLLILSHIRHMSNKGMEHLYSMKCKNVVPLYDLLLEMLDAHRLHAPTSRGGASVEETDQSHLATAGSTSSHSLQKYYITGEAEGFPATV
Sequence of Signal transducer and activator of transcription 3 (Homo sapiens) (P40763 whole entry, looked up, the tested form may be a part): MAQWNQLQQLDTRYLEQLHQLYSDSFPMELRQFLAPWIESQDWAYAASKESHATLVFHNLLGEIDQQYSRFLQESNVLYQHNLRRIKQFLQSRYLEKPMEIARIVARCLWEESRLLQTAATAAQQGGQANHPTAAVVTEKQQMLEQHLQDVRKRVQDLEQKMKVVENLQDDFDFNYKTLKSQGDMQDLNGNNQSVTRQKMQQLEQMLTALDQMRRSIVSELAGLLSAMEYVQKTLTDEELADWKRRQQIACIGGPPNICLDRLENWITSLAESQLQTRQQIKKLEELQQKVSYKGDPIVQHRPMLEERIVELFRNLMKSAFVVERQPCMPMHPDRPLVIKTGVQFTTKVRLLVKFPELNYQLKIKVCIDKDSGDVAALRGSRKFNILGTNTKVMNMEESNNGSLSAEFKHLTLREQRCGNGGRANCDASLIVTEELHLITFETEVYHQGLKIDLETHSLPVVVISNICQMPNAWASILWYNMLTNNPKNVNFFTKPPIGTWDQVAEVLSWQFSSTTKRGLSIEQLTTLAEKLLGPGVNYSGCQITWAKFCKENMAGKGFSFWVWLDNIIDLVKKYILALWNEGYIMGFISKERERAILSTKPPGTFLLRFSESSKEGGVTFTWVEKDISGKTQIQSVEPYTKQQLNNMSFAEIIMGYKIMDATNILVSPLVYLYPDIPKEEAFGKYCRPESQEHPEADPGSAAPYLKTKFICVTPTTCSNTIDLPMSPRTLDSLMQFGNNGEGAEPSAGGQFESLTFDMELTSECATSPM
Sequence of Transcription factor Sp1 (Homo sapiens) (P08047 whole entry, looked up): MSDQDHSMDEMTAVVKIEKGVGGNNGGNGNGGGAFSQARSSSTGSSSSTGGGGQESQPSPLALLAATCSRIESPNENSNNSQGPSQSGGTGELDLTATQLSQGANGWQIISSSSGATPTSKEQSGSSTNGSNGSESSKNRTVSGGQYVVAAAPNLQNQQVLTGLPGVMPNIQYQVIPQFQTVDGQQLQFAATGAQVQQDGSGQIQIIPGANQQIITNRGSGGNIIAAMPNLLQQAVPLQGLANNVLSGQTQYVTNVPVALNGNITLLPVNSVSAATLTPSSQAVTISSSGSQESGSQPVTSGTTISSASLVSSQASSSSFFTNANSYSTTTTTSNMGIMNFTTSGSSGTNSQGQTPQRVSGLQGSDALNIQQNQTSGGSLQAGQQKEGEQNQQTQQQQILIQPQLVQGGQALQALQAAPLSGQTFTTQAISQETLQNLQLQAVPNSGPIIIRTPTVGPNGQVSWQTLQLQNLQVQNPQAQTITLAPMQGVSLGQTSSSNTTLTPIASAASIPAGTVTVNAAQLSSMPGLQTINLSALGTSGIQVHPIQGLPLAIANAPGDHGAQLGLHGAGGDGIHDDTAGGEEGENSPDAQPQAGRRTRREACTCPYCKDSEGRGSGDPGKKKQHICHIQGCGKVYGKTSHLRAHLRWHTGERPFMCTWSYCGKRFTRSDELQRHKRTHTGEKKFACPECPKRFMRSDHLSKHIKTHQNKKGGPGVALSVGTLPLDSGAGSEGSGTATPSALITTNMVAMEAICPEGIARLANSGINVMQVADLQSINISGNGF
Sequence of Paired box protein Pax-6 (Homo sapiens) (P26367 whole entry, looked up): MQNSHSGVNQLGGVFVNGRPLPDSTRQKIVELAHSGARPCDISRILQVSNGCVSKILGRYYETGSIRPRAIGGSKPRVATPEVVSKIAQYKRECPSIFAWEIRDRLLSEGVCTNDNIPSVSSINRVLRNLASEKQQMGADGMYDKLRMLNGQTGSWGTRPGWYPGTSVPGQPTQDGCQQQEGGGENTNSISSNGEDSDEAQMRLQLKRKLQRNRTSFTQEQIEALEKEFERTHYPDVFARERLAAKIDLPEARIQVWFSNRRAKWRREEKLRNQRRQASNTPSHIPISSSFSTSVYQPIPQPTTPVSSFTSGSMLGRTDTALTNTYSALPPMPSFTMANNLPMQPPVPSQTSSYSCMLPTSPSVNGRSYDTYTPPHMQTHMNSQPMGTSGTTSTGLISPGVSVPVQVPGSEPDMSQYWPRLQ

Nc1c(Cl)c(Cl)nc(C(=O)O)c1Cl
active: [1] 69.5 µM
not listed: [15] | [16] | [17] | [18] | [19]
inactive: all other assays above

CNC(=O)N(C)c1nnc(C(C)(C)C)s1
active: [1] 50 µM
not listed: [14] | [17] | [18] | [19]
inactive: all other assays above

C=CCOC(=O)C(C)(C)OC(=O)c1cc(-n2c(=O)cc(C(F)(F)F)n(C)c2=O)ccc1Cl
active: [1] 1.49 µM
not listed: [12] | [17] | [18] | [19]
inactive: all other assays above

COC(=O)NS(=O)(=O)c1ccc(N)cc1
active: [1] 19.9 µM
not listed: [12] | [14] | [19]
inactive: all other assays above

COC(=O)N(C(=O)N1CO[C@@]2(C(=O)OC)Cc3cc(Cl)ccc3C2=N1)c1ccc(OC(F)(F)F)cc1
active: [1] 1.24 µM | [3] 13.2 µM | [6] 5.39 µM | [16] 2.98 µM
not listed: [15] | [17] | [19]
inactive: all other assays above

OC(c1ccc(Cl)cc1)(c1ccc(Cl)cc1)C(Cl)(Cl)Cl
active: [1] 2.86 µM
not listed: [3] | [14] | [17] | [19]
inactive: all other assays above

CS(=O)(=O)c1ccc(C(=O)C2C(=O)CCCC2=O)c([N+](=O)[O-])c1
not listed: [12] | [14] | [17] | [18] | [19]
inactive: all other assays above

CC1(C)C(C=C(Cl)Cl)C1C(=O)OC(C#N)c1cccc(Oc2ccccc2)c1 (stereo unspecified)
active: [15] 13.1 µM | [1] 2.32 µM | [16] 4.91 µM | [12] 19.7 µM
not listed: [2] | [18] | [19]
inactive: all other assays above

N#Cc1c[nH]cc1-c1cccc2c1OC(F)(F)O2
active: [1] 11.6 µM | [2] 13.2 µM | [4] 3.85 µM | [16] 17.5 µM | [12] 2.84 µM | [13] 4.63 µM
not listed: [15] | [17]
inactive: all other assays above

O=C(O)c1c(Cl)ccc2cc(Cl)cnc12
not listed: [18] | [19]
inactive: all other assays above

CC(C)Oc1cccc(NC(=O)c2ccccc2C(F)(F)F)c1
active: [1] 4.22 µM | [2] 21.3 µM | [3] 33.6 µM | [16] 17.6 µM
not listed: [17] | [19]
inactive: all other assays above

CCCCC(C#N)(Cn1cncn1)c1ccc(Cl)cc1 (stereo unspecified)
active: [1] 13.8 µM | [6] 12.6 µM
not listed: [14] | [16] | [19]
inactive: all other assays above

CS(=O)(=O)c1cc(C(F)(F)F)ccc1C(=O)c1cnoc1C1CC1
active: [1] 40.2 µM
not listed: [12] | [19]
inactive: all other assays above

O=P(O)(O)CCCl
not listed: [14] | [17] | [18] | [19]
inactive: all other assays above

Cc1cnc(C2=NC(C)(C(C)C)C(=O)N2)c(C(=O)O)c1 (stereo unspecified)
active: [1] 24.8 µM | [16] 50 µM
not listed: [15] | [17] | [18]
inactive: all other assays above

Source: PubChem BioAssay (EPA / NIEHS)
